Our source for the Potency and activation values is PubChem BioAssay AID1645887 (National Center for Advancing Translational Sciences (NCATS), 2021).

“And” between values parts separate entries of the source, which are not always exact repeats. Equal entries are not always repeated. Hit rate of the full screen: of about 16,000 compounds, about 40 (0.2%) were called active. Roughly 1% stayed inconclusive and do not appear here. The sample holds actives, similar compounds and a random draw of the others, so the mix is not that of the screen. Some compounds were tested as several samples or in several runs, with calls that do not always agree. Values without a mark were called inactive. Calls follow the shape of the dose curve; as a rule, active = well fitted activation curve with a large enough effect; inconclusive = small, poorly fitted or top-dose-only effect, or another doubt; inactive = no such curve, though single readings can be large or run the other way.
% is scaled to controls: 0 for no effect and ±100 for the full control effect; potency is read from the fitted curve at half-maximal effect.

For this experiment, the target named is Rap guanine nucleotide exchange factor 4 (Homo sapiens) (UniProt Q8WZA2). Put plainly: Validation qHTS for agonist of cAMP-regulated guanine nucleotide exchange factor 4 (EPAC2).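 As to activation: exchange makes BODIPY-GDP fluorescence drop when released from Rap1B; series mostly up to about 150 µM.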 The settings on record: EPAC2 Rap1B BODIPY-GDP exchange, fluorescence; activation: hits give high values. The source says: Principle Investigator: Xiaodong Cheng Ph.D.
Sequence of Rap guanine nucleotide exchange factor 4 (Homo sapiens) (Q8WZA2 whole entry, looked up): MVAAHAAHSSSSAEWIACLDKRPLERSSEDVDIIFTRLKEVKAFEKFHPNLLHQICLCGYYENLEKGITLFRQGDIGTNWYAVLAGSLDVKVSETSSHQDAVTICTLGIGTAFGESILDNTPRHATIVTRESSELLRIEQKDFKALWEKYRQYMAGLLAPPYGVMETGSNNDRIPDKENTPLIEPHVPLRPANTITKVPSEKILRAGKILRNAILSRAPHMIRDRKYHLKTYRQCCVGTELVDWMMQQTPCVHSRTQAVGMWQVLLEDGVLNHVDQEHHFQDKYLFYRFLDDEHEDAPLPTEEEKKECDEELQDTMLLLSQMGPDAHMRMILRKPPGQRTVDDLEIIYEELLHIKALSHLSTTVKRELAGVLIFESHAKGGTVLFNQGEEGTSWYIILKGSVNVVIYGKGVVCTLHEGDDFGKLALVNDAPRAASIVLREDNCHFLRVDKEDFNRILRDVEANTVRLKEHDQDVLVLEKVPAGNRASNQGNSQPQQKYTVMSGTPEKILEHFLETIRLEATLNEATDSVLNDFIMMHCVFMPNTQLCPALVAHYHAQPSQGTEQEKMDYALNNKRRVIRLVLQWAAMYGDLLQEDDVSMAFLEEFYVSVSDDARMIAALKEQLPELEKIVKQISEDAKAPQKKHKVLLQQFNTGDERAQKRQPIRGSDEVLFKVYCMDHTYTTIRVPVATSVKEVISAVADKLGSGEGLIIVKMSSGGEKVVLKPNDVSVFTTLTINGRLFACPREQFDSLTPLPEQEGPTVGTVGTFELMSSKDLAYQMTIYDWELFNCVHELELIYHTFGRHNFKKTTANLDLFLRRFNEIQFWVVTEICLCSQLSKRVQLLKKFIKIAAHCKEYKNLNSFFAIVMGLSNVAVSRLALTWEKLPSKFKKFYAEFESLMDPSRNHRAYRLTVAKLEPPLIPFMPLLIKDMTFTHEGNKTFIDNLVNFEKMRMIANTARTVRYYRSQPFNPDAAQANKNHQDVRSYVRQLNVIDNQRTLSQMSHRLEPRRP
The University of Texas Medical Branch, […], TX
In multi-cellular eukaryotic organisms, the effects of cAMP are transduced by two ubiquitously-expressed intracellular cAMP receptors, the classic protein kinase A/cAMP-dependent protein kinase (PKA/cAPK) and the more recently discovered exchange protein directly activated by cAMP/cAMP-regulated guanine nucleotide exchange factor (EPAC/cAMP-GEF). Both PKA and EPAC are ubiquitously expressed in all tissues, and an increase in intracellular cAMP levels will lead to the activation of both PKA and EPAC. Therefore, careful dissections of the individual role and relative contribution of EPAC and PKA within the overall cAMP signaling in various model systems are critical for further elucidating the mechanism of cAMP signaling. To date no EPAC-specific antagonists and agonist, as well as isoform-specific agonists have been reported, and developing EPAC-specific pharmacological probes to determine the physiological functions that EPAC play in the overall cAMP-mediated signaling remains a major challenge within the research field. Furthermore, identified regulators of EPAC may lead to new mechanism-based therapeutic strategies specifically targeting the EPAC / cAMP-signaling components as EPAC has been implicated to play important roles in major human pathological conditions such as diabetes, heart disease, and cancer.
This qHTS will be used to screen the Molecular Libraries Small Molecule Repository (MLSMR) as a concentration-titration series using the NCGC unique quantitative screening (qHTS) platform to find activators for EPAC1. In addition, this assay will also be used as a counterscreen for the EPAC2 qHTS. This fluorescent based assay is developed and validated for EPAC1 that measures exchange using EPAC effector Rap1 complex with BODIPY-GDP, a GDP analog with a tethered fluorophores. Activators are identified by monitoring the change in fluorescence signal as the exchanged free BODIPY-GDP has a reduced fluorescence compared to Rap1-bound BODIPY-GDP. Increase in signal (activation) is the desired outcome for the EPAC1 agonist while no activity in this assay is desired for the EPAC2 agonist counterscreen.
[1] de Rooij, J., Zwartkruis, F. J., Verheijen, M. H., Cool, R. H., Nijman, S. M., Wittinghofer, A., and Bos, J.L. (1998) Nature 396, 474-477.
Briefly, three uL of reagents (100 nM EPAC2, 250 nM RAP1B-BODIPY-GDP, 50 uM GDP) were dispensed into a 1536-well Greiner black solid-bottom medium binding assay plate. Controls and test compounds (23 nL) were transferred to the plate via a Kalypsys pin tool equipped with a 1536-pin array. The plates were centrifuged at 1,000 rpm for 15 seconds followed by 5 minute incubation at room temperature. The assay plates were read at 5 minute intervals for 30 minutes in the ViewLux plate reader using 480nm excitation and 540nm emission filters. The results were normalized to the agonist positive control of 6.5 mM cAMP.
(In general: In qHTS, concentration-response curves come from the screen itself.)
In the case of `O=c1[nH]cc(N(CCCl)CCCl)c(=O)[nH]1`, the Potency was 100 µM (active).

Take `CC(C)C[C@H](NC(=O)[C@H](Cc1ccccc1)NC(=O)CNC(=O)[C@H](CO)NC(=O)[C@@H](N)Cc1ccc(O)cc1)C(=O)N[C@H](C(=O)O)[C@H](C)O`: the activation is 9.65%.

With `CN1C2CC(OC(=O)C(CO)c3ccccc3)CC1C(O)C2` (configuration not stated), the activation is -0.713%.

For `Cc1cc(O)ccc1Cl`, the activation is -10.1% and -9.14%.

Take `NCC(O)c1cccc(O)c1` (configuration not stated): the activation was -5.63%.

In the case of `CCOC(=O)[C@]12Cc3c(cc(OC)c(OC)c3OC)[C@H]1N(Cc1ccccc1)C(=O)c1ccccc12`, the activation is -19.3%.

On to `COc1ccc2[nH]cc(CCN(C(C)C)C(C)C)c2c1`, for which the activation was -8.55%.

Consider `O=C1OC2(c3cc(Br)c(O)cc3Oc3c2cc(Br)c(O)[c]3[Hg])c2ccccc21` (configuration not stated), for which the Potency was 3.98 µM (active).

In the case of `C[C@]12CCC3C(CC[C@H]4C[C@H](O)CC[C@]34C)[C@@H]1CC[C@@H]2C(=O)CO` (some centres not stated), the activation is -7.64%.

For the molecule `CN1CCC2(CC1)CCN(C(=O)c1ccco1)CC2`, the activation is 1.62%.

On to `Nc1ccc(N=Nc2ccccc2)cc1`, for which the activation is -19.5%.

As to `CN1CCCC2(CCN(C(=O)c3ccco3)CC2)C1`, the activation is 0.865%.

Turning to `COc1cc(C[C@@H](C)N)c(OC)cc1C`, the activation was -5.23%.

`CC1=NN=C(c2ccc(N)cc2)c2cc3c(cc2C1)OCO3`: the Potency was 89.1 µM (active) and the activation is -34.2%.

As for `C[C@H]1[C@@H]2Cc3ccc(O)cc3[C@@]1(C)CCN2C`, the activation was -8.04%.

`NC(N)=NCCCCCCCCCCN=C(N)N`: the activation is -12% and 0.499%.

Regarding `CC1(C)C(O)CC(=O)[C@]2(C)C1CC(=O)[C@]1(C)C2CC[C@@]2(C)C(c3ccoc3)OC(=O)C3O[C@@]321` (some centres not stated), the activation is -10.4%.

`CC1=NCCc2c1[nH]c1cc(O)ccc21`: the Potency is 100 µM (active).

`COc1ccc2c3c([nH]c2c1)C(C)=NCC3`: the activation is 23% and -2.23% and 8.55%.

On to `CC(C)(C)c1cc(O)ccc1O`, for which the Potency is 56.2 µM (active) and the activation is -17%.

On to `c1cnc(N2CC3(CCNCC3)C2)nc1`, for which the activation was 2.58%.

In the case of `CCN1C[C@]2(COC)CC[C@H](OC)[C@@]34C5C[C@@H]6[C@@H](OC)C[C@@]7(OCO[C@@]7([C@@H](O)C23)[C@@H]14)C5[C@H]6OC` (some centres not stated), the activation is -3.22%.

Regarding `O=S(=O)(O)c1cc(O)ccc1O`, the activation is -9.91%.

As for `[O]=[Cd]`, the activation is -0.16%.

Turning to `O=C1/C(=C/c2ccc(N(CCCl)CCCl)cc2)Cc2ccccc21`, the activation was -1.94%.
